In PubChem BioAssay (EPA / NIEHS):
Results filed as inconclusive are left out. Active and inactive are the calls of the source. How the source made its calls, unless noted: active means hit-call score of the fitted dose curve at least 0.9, where 1 is the maximum; inactive means score below 0.9.

How the values were obtained:
[1] = molecular target: Retinoic acid receptor RXR-alpha (Homo sapiens) (UniProt P19793); experiment: ATG_RXRa_TRANS: Attagene TRANS-FACTORIAL HepG2 Assay for human Retinoid X Receptor alpha (RXRa) (AID 2283012; active means hit-call score of the fitted dose curve at least 0.9, where 1 is the maximum)
Chain of Retinoic acid receptor RXR-alpha (Homo sapiens) (P19793 whole entry, looked up, the tested form may be a part): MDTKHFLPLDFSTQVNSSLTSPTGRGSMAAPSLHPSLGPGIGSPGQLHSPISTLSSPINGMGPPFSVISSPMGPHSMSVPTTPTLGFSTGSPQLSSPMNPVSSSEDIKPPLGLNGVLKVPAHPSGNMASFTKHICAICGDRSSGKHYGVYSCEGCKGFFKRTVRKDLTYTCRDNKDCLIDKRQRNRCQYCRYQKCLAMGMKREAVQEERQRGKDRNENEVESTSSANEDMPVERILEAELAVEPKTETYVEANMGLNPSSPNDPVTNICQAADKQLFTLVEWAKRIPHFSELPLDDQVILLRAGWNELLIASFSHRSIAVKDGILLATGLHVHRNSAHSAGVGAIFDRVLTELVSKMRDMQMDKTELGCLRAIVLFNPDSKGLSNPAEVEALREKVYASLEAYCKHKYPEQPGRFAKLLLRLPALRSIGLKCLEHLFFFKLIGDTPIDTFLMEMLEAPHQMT
In short: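 TRANS format reporting activity of exogenous RXRa-Gal4 chimera in transiently transfected HepG2, 24 h exposure. Reporter transcripts quantified by RT-PCR with capillary electrophoresis, with gain of signal scored relative to DMSO.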

[2] = molecular target: human Retinoid X Receptor beta (RXRb), RXRB (gene 6257) (UniProt P28702); experiment: ATG_RXRb_TRANS: Attagene TRANS-FACTORIAL HepG2 Assay for human Retinoid X Receptor beta (RXRb) (AID 2283013; active means hit-call score of the fitted dose curve at least 0.9, where 1 is the maximum)
Chain of human Retinoid X Receptor beta (RXRb), RXRB (gene 6257) (P28702 whole entry, looked up, the tested form may be a part): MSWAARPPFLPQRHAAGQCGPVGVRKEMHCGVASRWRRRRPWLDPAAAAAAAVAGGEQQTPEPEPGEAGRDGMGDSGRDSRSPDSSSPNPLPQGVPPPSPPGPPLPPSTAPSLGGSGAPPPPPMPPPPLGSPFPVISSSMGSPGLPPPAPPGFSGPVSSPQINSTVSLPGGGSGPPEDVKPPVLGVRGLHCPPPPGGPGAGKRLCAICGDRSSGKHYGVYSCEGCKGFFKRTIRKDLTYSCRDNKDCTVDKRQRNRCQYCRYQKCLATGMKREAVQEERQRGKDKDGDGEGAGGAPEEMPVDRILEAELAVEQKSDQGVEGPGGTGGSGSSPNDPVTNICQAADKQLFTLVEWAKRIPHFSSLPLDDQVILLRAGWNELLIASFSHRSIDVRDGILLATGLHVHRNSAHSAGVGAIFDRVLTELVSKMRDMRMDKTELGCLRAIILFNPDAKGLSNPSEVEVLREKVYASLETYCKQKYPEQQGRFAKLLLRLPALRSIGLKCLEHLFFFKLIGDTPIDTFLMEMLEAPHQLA
In short: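 Readout is reporter transcript induction after 24 h dosing. It is measured by RT-PCR of total RNA followed by fluorescent capillary electrophoresis. HepG2 liver cells carry transfected multiple reporter units driven by an exogenous RXRb-Gal4 fusion; activity is relative to DMSO.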

[3] = read-out: E-selectin (Homo sapiens) (UniProt P16581); experiment: BSK_3C_Eselectin: BioMAP Diversity Plus: 3C Assay for Eselectin Biomarker Activity (AID 2283015); settings: primary human endothelial cells (HUVEC); actives raise or lower the signal
In short: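 Primary human umbilical vein endothelial cells (3C system), read 24 h after compound addition; E-selectin measured by ELISA. Bidirectional curve fitting against DMSO baseline; cytotoxicity by parallel SRB total-protein staining.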

[4] = read-out: Interleukin-1 alpha (IL1a), IL1A (gene 3552); experiment: BSK_BE3C_IL1a: BioMAP Diversity Plus: BE3C Assay for Interleukin-1 alpha (IL1a) Biomarker Activity (AID 2283016); settings: primary human bronchial epithelial cells; actives raise or lower the signal
In short: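 IL-1a measured by ELISA after 24 h treatment of human primary bronchial epithelial cells, with gain or loss of signal fitted versus DMSO. Parallel cultures stained with SRB gauge overt cytotoxicity.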

[5] = read-out: Monocyte Chemoattractant Protein-1 (MCP1), CCL2 (gene 6347); experiment: BSK_3C_MCP1: BioMAP Diversity Plus: 3C Assay for Monocyte Chemoattractant Protein-1 (MCP1) Biomarker Activity (AID 2283017); settings: primary human endothelial cells (HUVEC); actives raise or lower the signal
In short: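 Human umbilical vein endothelial cells (3C system) exposed to chemicals for 24 h; MCP-1 quantified by ELISA against the DMSO baseline with bidirectional fitting, and parallel SRB staining used to assess cytotoxicity.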

[6] = read-out: Monocyte Chemoattractant Protein-1 (MCP1), CCL2 (gene 6347); experiment: BSK_4H_MCP1: BioMAP Diversity Plus: 4H Assay for Monocyte Chemoattractant Protein-1 (MCP1) Biomarker Activity (AID 2283018); settings: primary human endothelial cells (HUVEC); actives raise or lower the signal
In short: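 ELISA of MCP-1 (CCL2) 24 h after chemical dosing of HUVEC in the BioMAP 4H system. Gain or loss versus DMSO fitted; parallel SRB staining (560 nm) tracked overt cytotoxicity.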

[7] = read-out: Human Leukocyte Antigen - DR isotype (HLADR), HLA-DRA (gene 3122); experiment: BSK_3C_HLADR: BioMAP Diversity Plus: 3C Assay for Human Leukocyte Antigen - DR isotype (HLADR) Biomarker Activity (AID 2283019); settings: primary human endothelial cells (HUVEC); actives raise or lower the signal
In short: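 HUVEC monoculture, HLA-DR measured by ELISA 24 h after chemical dosing. Fitted bidirectionally against DMSO baseline; parallel SRB staining assessed cytotoxicity, with 3C proliferation read by SRB at 48 h.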

[8] = read-out: Interleukin-8 (IL8), CXCL8 (gene 3576); experiment: BSK_3C_IL8: BioMAP Diversity Plus: 3C Assay for Interleukin-8 (IL8) Biomarker Activity (AID 2283020); settings: primary human endothelial cells (HUVEC); actives raise or lower the signal
In short: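 IL-8 was measured by ELISA in HUVEC cultures 24 h after chemical dosing, with gain or loss of signal fitted relative to DMSO. Parallel SRB total-protein staining tracked overt cytotoxicity.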

[9] = read-out: Monokine induced gamma interferon (MIG), CXCL9 (gene 4283); experiment: BSK_3C_MIG: BioMAP Diversity Plus: 3C Assay for Monokine induced gamma interferon (MIG) Biomarker Activity (AID 2283021); settings: primary human endothelial cells (HUVEC); actives raise or lower the signal;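 on AC50: MIG protein level measured by immunoassay in the treated endothelial cultures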
In short: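 ELISA measurement of MIG in human umbilical vein endothelial cells 24 h after treatment. Cytotoxicity tracked by SRB staining in parallel cultures; gain or loss of signal fitted relative to DMSO.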

[10] = molecular target: human Vitamin D Receptor (VDR), VDR (gene 7421) (UniProt P11473); experiment: ATG_VDR_TRANS: Attagene TRANS-FACTORIAL HepG2 Assay for human Vitamin D Receptor (VDR) (AID 2283022; active means hit-call score of the fitted dose curve at least 0.9, where 1 is the maximum)
Chain of human Vitamin D Receptor (VDR), VDR (gene 7421) (P11473 whole entry, looked up, the tested form may be a part): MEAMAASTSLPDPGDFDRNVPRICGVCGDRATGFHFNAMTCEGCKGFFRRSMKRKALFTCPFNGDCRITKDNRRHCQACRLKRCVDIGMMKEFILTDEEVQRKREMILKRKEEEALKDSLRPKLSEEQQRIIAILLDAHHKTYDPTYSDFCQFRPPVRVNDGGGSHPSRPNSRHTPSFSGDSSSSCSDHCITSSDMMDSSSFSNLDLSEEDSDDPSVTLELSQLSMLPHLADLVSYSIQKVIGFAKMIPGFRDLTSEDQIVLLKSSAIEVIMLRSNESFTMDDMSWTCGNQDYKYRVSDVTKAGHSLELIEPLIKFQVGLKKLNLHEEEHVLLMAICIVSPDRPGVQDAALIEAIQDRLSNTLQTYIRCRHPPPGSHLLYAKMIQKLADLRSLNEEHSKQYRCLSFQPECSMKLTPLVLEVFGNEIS
In short: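 HepG2 cells were transiently transfected with GAL4-UAS reporter units and a chimeric VDR-Gal4 construct, then dosed for 24 hours. Reporter mRNA was quantified by RT-PCR, fluorescent labeling, HpaI digestion and capillary electrophoresis; gain of signal analysed vs DMSO.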

[11] = BSK_3C_SRB: Viability Assessment in the BioMAP Diversity Plus: 3C Assay (AID 2283023); settings: primary human endothelial cells (HUVEC);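 further: fitted both ways against DMSO so a hit may be signal rise or drop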
In short: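 Human umbilical vein endothelial cells in the 3C system, treated 24 h. Total protein measured by 0.1% sulforhodamine B staining after 10% TCA fixation, read at 560 nm; bidirectional fit versus DMSO.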

[12] = read-out: Matrix Metallopeptidase 1 (MMP1), MMP1 (gene 4312); experiment: BSK_BE3C_MMP1: BioMAP Diversity Plus: BE3C Assay for Matrix Metallopeptidase 1 (MMP1) Biomarker Activity (AID 2283024); settings: primary human bronchial epithelial cells; actives raise or lower the signal
In short: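 ELISA measurement of MMP-1 after 24 h compound exposure of primary human bronchial epithelial cells. Changes in either direction fitted relative to DMSO; parallel SRB staining checked overt cytotoxicity.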

[13] = BSK_3C_Vis: BioMAP Diversity Plus: 3C Assay for Morphology Visualization (AID 2283025); settings: primary human endothelial cells (HUVEC);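 further: fitted both ways so gain or loss versus DMSO counts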;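 on AC50: light microscopy image of cell morphology used as background control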
In short: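 Light-microscopy visualization of HUVEC cultures at 24 h post-treatment, with DMSO as baseline for bidirectional fitting.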

[14] = read-out: Pselectin, SELP (gene 6403); experiment: BSK_4H_Pselectin: BioMAP Diversity Plus: 4H Assay for Pselectin Biomarker Activity (AID 2283026); settings: primary human endothelial cells (HUVEC); actives raise or lower the signal
In short: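 ELISA of surface P-selectin on HUVEC, 24 h after dosing, with parallel SRB staining (0.1% after 10% TCA fixation, 560 nm) for overt cytotoxicity. Activity fitted in both directions relative to DMSO.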

[15] = BSK_4H_SRB: Viability Assessment in the BioMAP Diversity Plus: 4H Assay (AID 2283027); settings: primary human endothelial cells (HUVEC);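 further: cells exposed to compound for 24 h before staining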;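 on AC50: curves fitted both ways versus DMSO so AC50 may be loss or gain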
In short: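 Cytotoxicity readout: sulforhodamine B (0.1%) staining of total protein after 10% TCA fixation, measured at 560 nm in human umbilical vein endothelium at 24 h. DMSO set the baseline; fitting was bidirectional.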

[16] = BSK_BE3C_SRB: Viability Assessment in the BioMAP Diversity Plus: BE3C Assay (AID 2283028); settings: primary human bronchial epithelial cells;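 on AC50: fitted both ways so AC50 may mark signal gain or loss versus DMSO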
In short: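 Human bronchial epithelial primary cells in confluent culture, 24 h after chemical dosing; total protein by 0.1% SRB staining after 10% TCA fixation, read at 560 nm. Bidirectional fitting versus DMSO baseline.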

[17] = read-out: Thrombomodulin, THBD (gene 7056); experiment: BSK_3C_Thrombomodulin: BioMAP Diversity Plus: 3C Assay for Thrombomodulin Biomarker Activity (AID 2283029); settings: primary human endothelial cells (HUVEC); actives raise or lower the signal
In short: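 ELISA measurement of thrombomodulin on HUVEC surface 24 h after chemical dosing; activity fitted in both directions relative to DMSO vehicle.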

[18] = read-out: Urokinase-type plasminogen activator receptor (uPAR), PLAUR (gene 5329); experiment: BSK_4H_uPAR: BioMAP Diversity Plus: 4H Assay for Urokinase-type plasminogen activator receptor (uPAR) Biomarker Activity (AID 2283030); settings: primary human endothelial cells (HUVEC); actives raise or lower the signal
In short: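 Human umbilical vein endothelial cells in the 4H system, 24 h after chemical dosing. Cell-surface uPAR measured by ELISA, fitted in both directions versus DMSO; cytotoxicity checked by SRB total protein in parallel cultures.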

[19] = molecular target: human RAR-related Orphan Receptor gamma (RORg), RORC (gene 6097) (UniProt P51449); experiment: ATG_RORg_TRANS: Attagene TRANS-FACTORIAL HepG2 Assay for human RAR-related Orphan Receptor gamma (RORg) (AID 2283011; active means hit-call score of the fitted dose curve at least 0.9, where 1 is the maximum)
Chain of human RAR-related Orphan Receptor gamma (RORg), RORC (gene 6097) (P51449 whole entry, looked up, the tested form may be a part): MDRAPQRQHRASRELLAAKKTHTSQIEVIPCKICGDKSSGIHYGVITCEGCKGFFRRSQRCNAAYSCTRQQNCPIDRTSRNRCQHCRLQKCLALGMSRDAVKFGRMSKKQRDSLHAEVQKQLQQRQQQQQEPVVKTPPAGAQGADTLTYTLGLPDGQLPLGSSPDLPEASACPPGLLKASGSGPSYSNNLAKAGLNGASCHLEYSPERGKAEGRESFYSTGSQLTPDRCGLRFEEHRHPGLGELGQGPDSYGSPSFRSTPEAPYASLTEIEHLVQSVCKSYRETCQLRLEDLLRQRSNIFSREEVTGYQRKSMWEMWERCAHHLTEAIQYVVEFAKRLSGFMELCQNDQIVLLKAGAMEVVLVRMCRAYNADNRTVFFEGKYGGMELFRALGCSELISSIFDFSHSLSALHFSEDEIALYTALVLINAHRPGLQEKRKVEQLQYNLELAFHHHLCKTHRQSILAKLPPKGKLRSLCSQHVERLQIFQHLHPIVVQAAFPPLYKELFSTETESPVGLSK
In short: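 HepG2 cells transiently transfected with GAL4-UAS reporter units and chimeric RORg-Gal4 construct; after 24 h chemical exposure, reporter mRNA measured by RT-PCR with fluorescent capillary electrophoresis, gain of signal fitted against DMSO.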

[20] = molecular target: human Thyroid Receptor alpha (THRa1), THRA (gene 7067) (UniProt P10827); experiment: ATG_THRa1_TRANS: Attagene TRANS-FACTORIAL HepG2 Assay for human Thyroid Receptor alpha (THRa1) (AID 2283014; active means hit-call score of the fitted dose curve at least 0.9, where 1 is the maximum)
Chain of human Thyroid Receptor alpha (THRa1), THRA (gene 7067) (P10827 whole entry, looked up, the tested form may be a part): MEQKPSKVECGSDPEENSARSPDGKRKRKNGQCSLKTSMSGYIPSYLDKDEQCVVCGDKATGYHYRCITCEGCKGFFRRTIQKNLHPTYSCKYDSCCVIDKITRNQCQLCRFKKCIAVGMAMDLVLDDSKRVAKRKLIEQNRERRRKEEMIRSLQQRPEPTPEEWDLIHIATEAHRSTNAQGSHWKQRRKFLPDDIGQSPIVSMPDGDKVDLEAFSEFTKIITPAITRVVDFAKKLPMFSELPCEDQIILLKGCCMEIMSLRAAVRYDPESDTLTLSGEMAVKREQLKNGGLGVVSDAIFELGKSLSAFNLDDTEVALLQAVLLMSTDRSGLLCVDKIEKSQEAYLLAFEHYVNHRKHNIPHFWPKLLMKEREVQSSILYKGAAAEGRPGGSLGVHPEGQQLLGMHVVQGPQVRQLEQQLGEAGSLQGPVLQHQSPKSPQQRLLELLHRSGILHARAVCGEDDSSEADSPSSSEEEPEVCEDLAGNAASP
In short: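 HepG2 cells transiently transfected with chimeric NR-Gal4 and GAL4-UAS reporter units, dosed 24 h. Reporter mRNA quantified by RT-PCR, fluorescent labeling, HpaI digestion and capillary electrophoresis; gain-of-signal fit versus DMSO.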

Measured: AC50

Chain of E-selectin (Homo sapiens) (P16581 whole entry, looked up): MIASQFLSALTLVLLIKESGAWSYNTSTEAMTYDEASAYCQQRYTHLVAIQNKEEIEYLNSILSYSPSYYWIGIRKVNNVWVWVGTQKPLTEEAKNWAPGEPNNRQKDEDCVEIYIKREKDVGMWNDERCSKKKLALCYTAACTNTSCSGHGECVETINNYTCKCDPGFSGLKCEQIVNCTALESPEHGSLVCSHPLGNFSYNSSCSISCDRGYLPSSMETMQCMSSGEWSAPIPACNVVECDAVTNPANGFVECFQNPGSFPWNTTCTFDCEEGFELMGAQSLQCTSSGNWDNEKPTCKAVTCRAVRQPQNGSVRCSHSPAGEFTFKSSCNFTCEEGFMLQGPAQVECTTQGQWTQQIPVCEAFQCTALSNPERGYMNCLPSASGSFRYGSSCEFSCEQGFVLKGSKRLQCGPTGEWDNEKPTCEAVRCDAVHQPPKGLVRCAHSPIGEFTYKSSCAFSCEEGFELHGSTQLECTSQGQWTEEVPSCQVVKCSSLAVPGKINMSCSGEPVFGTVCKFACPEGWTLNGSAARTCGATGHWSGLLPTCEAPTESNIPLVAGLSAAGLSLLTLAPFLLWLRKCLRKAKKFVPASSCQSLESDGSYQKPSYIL

CCNc1nc(Cl)nc(NCC)n1
not listed: [19] | [20]
inactive: all other assays above

O=C(O)COc1nc(Cl)c(Cl)cc1Cl
not listed: [1] | [19] | [20]
inactive: all other assays above

CNC(=O)ON=CC(C)(C)SC
not listed: [2] | [10] | [20]
inactive: all other assays above

CC1COC(Cn2cncn2)(c2ccc(Oc3ccc(Cl)cc3)cc2Cl)O1 (configuration not stated)
active: [3] 24.8 µM | [4] 36 µM | [5] 36.8 µM | [6] 15.3 µM | [7] 30.3 µM | [8] 28.6 µM | [9] 33.4 µM | [11] 20.8 µM | [12] 32.2 µM | [13] 37.2 µM | [14] 24.7 µM | [15] 26.9 µM | [16] 31 µM | [18] 24.3 µM
inactive: [1] | [2] | [10] | [17]

CCCCNC(=O)n1c(NC(=O)OC)nc2ccccc21
active: [5] 10 µM | [7] 13.7 µM | [11] 8.93 µM | [13] 9.8 µM | [15] 14 µM | [18] 9.62 µM
not listed: [19] | [20]
inactive: all other assays above

N#CC(CCc1ccc(Cl)cc1)(Cn1cncn1)c1ccccc1 (configuration not stated)
active: [11] 20 µM | [13] 39 µM | [16] 13.5 µM
not listed: [10] | [20]
inactive: all other assays above

CC(C)Oc1cc(-n2nc(C(C)(C)C)oc2=O)c(Cl)cc1Cl
inactive: [19] | [1] | [20] | [4] | [9] | [10] | [18]
active: [3] 29.2 µM | [5] 30.7 µM | [6] 25.8 µM | [7] 29.7 µM | [8] 29 µM | [11] 28.8 µM | [12] 7.66 µM | [13] 13.2 µM | [14] 29.3 µM | [15] 30.3 µM | [16] 20 µM | [17] 20 µM

CC(Oc1ccc(Cl)cc1Cl)C(=O)O (configuration not stated)
not listed: [10] | [19] | [20]
inactive: all other assays above

COc1nc(NC(C)C)nc(NC(C)C)n1
active: [17] 0.148 µM
not listed: [2]
inactive: all other assays above

CCc1nn(C)c(C(=O)NCc2ccc(C(C)(C)C)cc2)c1Cl
inactive: [19] | [12] | [17]
active: [20] 0.157 µM | [3] 20 µM | [4] 20 µM | [5] 28.4 µM | [6] 20 µM | [7] 17.3 µM | [8] 20 µM | [9] 34 µM | [11] 25.3 µM | [13] 37.2 µM | [14] 26.9 µM | [15] 33.7 µM | [16] 30.2 µM | [18] 33 µM

COC(=O)c1ccccc1C(=O)OC
not listed: [1] | [2] | [19] | [20]
inactive: all other assays above

CS/C(C)=N/OC(=O)N(C)SN(C)C(=O)O/N=C(\C)SC
active: [3] 30 µM | [5] 29.6 µM | [6] 29.3 µM | [7] 15.8 µM | [8] 29.7 µM | [9] 35.1 µM | [11] 26.5 µM | [13] 11.9 µM | [14] 19.9 µM | [15] 29.6 µM | [16] 28.6 µM | [18] 26.8 µM
inactive: [19] | [1] | [4] | [12] | [17]

Fc1ccc(Oc2ccnc3cc(Cl)cc(Cl)c23)cc1
inactive: [1] | [2] | [20] | [17]
active: [3] 32.3 µM | [4] 30.7 µM | [5] 30.4 µM | [6] 22.1 µM | [7] 25.1 µM | [8] 31.5 µM | [9] 31.2 µM | [11] 22.9 µM | [12] 35.9 µM | [13] 29.4 µM | [14] 23 µM | [15] 30.8 µM | [16] 32.8 µM | [18] 32.1 µM

N#Cc1cc(Br)c(O)c(Br)c1
active: [6] 14.3 µM | [7] 28 µM | [11] 20 µM | [14] 16.5 µM | [15] 19 µM | [18] 16.9 µM
not listed: [10] | [19]
inactive: all other assays above
